Data on 61 sequences can be found in the supplement of paper PMC11417369.

In all, about 25,000 sequences were measured (“ln(normalized median fluorescence intensity)”: median about 7.1, highest 2% from about 10 on). The sample holds the highest values, similar sequences and a random draw of the others, so the mix is not that of the screen.

This assay deals with PfSIP2 AP2 domain 1 (GST-tagged). Briefly: gcPBM binding intensity (ln(normalized median fluorescence intensity)); higher = stronger DNA binding. The gist of the method: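 GST-fused DNA-binding domains of P. falciparum, expressed in E. coli, were applied at about 25 μg on average for 1 h to an Agilent 4 × 180k array of primer-extended double-stranded 36-bp intergenic genomic probes and negative controls. Binding intensity is the highest Masliner-normalised natural-log median intensity across replicate spots of either probe orientation, measured with Alexa488 anti-GST antibody and a 488 nm scan.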
For ATATTTTATGTAAAGGTGCAAAACAACATTAAAAAA, the “gcPBM binding intensity (ln)” value stood at 10.5. For TATATATAAATATATGTGCACTTTTTATATTTATAT, the “gcPBM binding intensity (ln)” value came out at 10.6. For “ATTTAAGTAGTACATACACACACATATACAAAAAGA [CACACA_site9317]”, the “gcPBM binding intensity (ln)” value stood at 7.39. The figure for “TTTGCACCGTTTAAGTGTACAGAATTATGACATATA [XGTACX_site6735]” is 11.2; for CATGAGGTATAAAAGGTGCAAATTAATGAGAACATT it is 11.1; for “ACAAAATAAACCACGTGTACAAATTTATAATGTGTA [XGTACX_site1153]” it is 7.21.

As to “TGAGTATATATAAATACACACCAAATGTTAATATAT [CACACA_site5022]”, the “gcPBM binding intensity (ln)” value was 6.8. With “ATATATATGTATATAACATGCAACATTTAATAATAA [TGCATGCA_site1018]”, the “gcPBM binding intensity (ln)” value came to 7.18. In the case of “AATATATTTATGCTCATGCACTTTTTTTTTTTTTTT [GTGCAC_site9654]”, the “gcPBM binding intensity (ln)” value was found to be 8.89.

Turning to “AATATATACCAACATAAATATATATATATATATATA [TGCATGCA_negctrl_site334]”, the “gcPBM binding intensity (ln)” value was determined as 9.89. Regarding “ATGTAAGTTGTGCATTCACACACATATATATATATA [CACACA_site9086]”, the “gcPBM binding intensity (ln)” value was found to be 9.26. On to “CATACACAAGAAAATTCACACACACCCATATATATA [CACACA_site9288]”, for which the “gcPBM binding intensity (ln)” value amounted to 7.73.

Take “AAAGGTTCACATTATATAGTTATGTAATATATATGT [CACACA_negctrl_site542]”: the “gcPBM binding intensity (ln)” value was determined as 6.84.

With “TTATAATATATATAAAAGAAAAAAAATTATAATATA [CACACA_negctrl_site90]”, the “gcPBM binding intensity (ln)” value was determined as 6.69.

For “GTCCTCATCCACTATGCACACAAAAAAGAAATACAC [CACACA_site9131]”, the “gcPBM binding intensity (ln)” value came to 8.48. With “TGTGCATAATTTTGTGCACACCACGCTAATAATTTT [CACACA_site2915]”, the “gcPBM binding intensity (ln)” value came to 10.9. The figure for “ATAGTAATGCATAAATATATATTATATATATATATA [XGTACX_negctrl_site576]” is 9.1; for “ATATATATAGAAATATGTACGAAAAAAATATCACAT [XGTACX_site746]” it is 7.63. The result for “TAAATATGCTCACAGATGCACTAACACATTTTTATA [GTGCAC_site9997]” reads 8.14; that for “TATGAATGGTTAAGTACACACATATTAAGATATGTA [CACACA_site5852]”, 6.99; that for “TGAATAAATATAAAAGGTACACATATAAATATATAT [XGTACX_site6349]”, 7.11.

TCTTAAAATATATAGGTGCAAAAAAAAAAAAAAAAA: the “gcPBM binding intensity (ln)” value is 10.6. Take “ATTTATATGCACCATTGTACGTTTTATAAAGTTTGG [XGTACX_site3755]”: the “gcPBM binding intensity (ln)” value was 10.7. Consider “ATCATTCCACTTTTCACACATATCTCTATTTCTATC [CACACA_site4723]”, for which the “gcPBM binding intensity (ln)” value worked out at 7.37. As for “AAAAAAAAAAAACACACACACACACCCAAATATATA [CACACA_site150]”, the “gcPBM binding intensity (ln)” value was 7.14. On to GAAGTAGATGGAAAAGTGCACTGTAATGGTTATATT, for which the “gcPBM binding intensity (ln)” value is 10.3. As for “TAAACATAAATATGCACACATATACAGATATTCATA [CACACA_site5471]”, the “gcPBM binding intensity (ln)” value was found to be 7.04.

Turning to “TCATAATGAAAACAAGCACACATACATAAAATAAAA [CACACA_site9069]”, the “gcPBM binding intensity (ln)” value was determined as 7.01. Turning to “TTTCTTTATTTATAATAATTTTTTATTAAAAATAGA [CACACA_negctrl_site1610]”, the “gcPBM binding intensity (ln)” value was determined as 6.78. The result for “CATTATGTCATAAATGCACACATATATATATACATA [CACACA_site8454]” reads 7.38; that for “TATTTTTTTACATATTGTACATAATATAAAACTTAC [XGTACX_site8273]”, 7.17; that for “ATATATATTAATAGTTGTACTATTATAATATTACAA [XGTACX_site1213]”, 7. “AGATATATATATAGGTGTACTGGAATGAAATTGTTT [XGTACX_site8200]”: the “gcPBM binding intensity (ln)” value amounted to 6.94. As for “TACCATAATCAATGCACACATAACAAAATATTATTA [CACACA_site2722]”, the “gcPBM binding intensity (ln)” value was 7.33.

As to TACAATATATTTATAGTGCATATTACTTTTAACTTT, the “gcPBM binding intensity (ln)” value was determined as 8.41. For ACATATAAATATTGTGTGCACACACATAATATATAT, the “gcPBM binding intensity (ln)” value is 8.29. As for “TGCGGAAATAAGTGCACACATAGATATATGTATTTT [CACACA_site3689]”, the “gcPBM binding intensity (ln)” value is 10.8. The result for “TTATCAATAAAATGCACACACTGTAATATTATTAAA [CACACA_site6055]” reads 7.18; that for “ATATTATATAATAATGCATGCACCTTATTTTCATTT [TGCATGCA_site405]”, 11.3; that for “TTTAAATACAGACATACACACATACACAGACATATA [CACACA_site4460]”, 6.97. “AGACAATTTTTTAGTACACACATATAGATATATAAA [CACACA_site6832]”: the “gcPBM binding intensity (ln)” value came to 7.39.

Regarding “AAATGTTGAAATGATACACACATATATATATATATA [CACACA_site2517]”, the “gcPBM binding intensity (ln)” value is 9.59. The figure for “TATAATATAATATATGCACACAAATATGTATATATG [CACACA_site8664]” is 7.15; for “CAAACAATTAAACAAACACACATATACAAGTATATA [CACACA_site8639]” it is 7. The result for “AATATATATATATGTGCACACATATATAATATGTAT [CACACA_site716]” reads 8.55; that for “TATATATAGAAACACACACACACATATATATATATA [CACACA_site4116]”, 9.25; that for “AAAATTAGATTATGCACACACACTTAAAAATAATAA [CACACA_site1975]”, 8.5. For the sequence “CCCCTTAATTAAAGGAGTACTATTTGTGAATAATAT [XGTACX_site4715]”, the “gcPBM binding intensity (ln)” value came out at 7.47. Take “TTATTATTATAAAATTGTACTTGGTATATTAACATA [XGTACX_site5829]”: the “gcPBM binding intensity (ln)” value was 6.98. As to “ATATATATTTTAATAACACACATATATTATATTATA [CACACA_site4387]”, the “gcPBM binding intensity (ln)” value turned out to be 7.06. Take “GATTTTAATGGGTGTACACATTTATTTATATAAAGT [CACACA_site5317]”: the “gcPBM binding intensity (ln)” value was found to be 7.54.

Take “AAATTTATTTCTGTGTGTCCACAAAAAAAAATCTTT [XGTACX_site691]”: the “gcPBM binding intensity (ln)” value stood at 6.91.

With “AAATGTTGAAAAATATGTACATATTATATATATTAT [XGTACX_site1165]”, the “gcPBM binding intensity (ln)” value is 7.1.

As to “ATTATACACGCGCGCACACACAACAAAAAAAAAAAA [CACACA_site7630]”, the “gcPBM binding intensity (ln)” value worked out at 7.59. The result for “TACAAATATATAAAATGTACATATATATACATATTA [XGTACX_site3029]” reads 6.92; that for “ATATCAAATAATTTAGTGCACTTTTTTTTTTCTTTT [GTGCAC_site9629]”, 10.4; that for “AAAATACACGCATACACACACACACCCACCCATATA [CACACA_site639]”, 7.14. With “TATACGTAATAATATGCACACAAATAAACTTTATAA [CACACA_site9166]”, the “gcPBM binding intensity (ln)” value is 8.88. For “ACATTAAGACACATTGCACACGTGCACCCATAGAAA [CACACA_site8029]”, the “gcPBM binding intensity (ln)” value came to 12. In the case of CATATAAAAAATATGGTGCAGTTTTTTTTTTTTTTT, the “gcPBM binding intensity (ln)” value was found to be 10.4. As for “GAACAAATTACAAGTTGTACTTTATGTAAATTATTA [XGTACX_site5304]”, the “gcPBM binding intensity (ln)” value was 6.76.
